Holding throughout (test): log2 fold change, soluble protein after heating vs DMSO (PISA); higher = thermal stabilisation; K562 cells, 10 uM, 30 min; active = over 0.2 and 3.5 SD of the protein, either way, in both replicates (recomputed)
Compound in test [1]: CS(=O)(=O)c1ccc(-c2cnc(N)c(C(=O)Nc3ccccc3)n2)cc1
The method, boiled down:
(§1)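 Thermal stability values are relative to control samples and come from duplicates. They are expressed as log2 fold changes. For measurement, K562 cells (2×10^6 cells/mL) received 10 μM compound for 30 min, and aliquots were heated for 3 min over 48°C-58°C, pooled, and extracted at 4°C in PBS with 0.5% NP-40. Soluble protein, the supernatant after 21,000xg for 90 min, was quantified by TMTpro 16plex LC-MS/MS with equalised channel sums.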

Compound in the next test: C[C@@H](Oc1cc(-c2cnn(C3CCNCC3)c2)cnc1N)c1c(Cl)ccc(F)c1Cl [crizotinib]
A digest of the protocol:
as §1

Compound in test [2]: C[C@@H]1COCCN1C2=NC(=NC(=C2)C3(CC3)S(=O)(=O)C)C4=C5C=CNC5=CC=C4
The method, boiled down:
as §1

Compound in test [3]: C[C@H](C1=CC=C(C=C1)C(=O)NC2=C3C=CNC3=NC=C2)N
The method, boiled down:
as §1

Compound in the next test: C[C@H](Nc1ncnc2nc[nH]c12)c1cc2cccc(Cl)c2c(=O)n1-c1ccccc1 [duvelisib]
The method, boiled down:
as §1

Compound in the next test: Cc1cc(Nc2cc(CN3CCOCC3)c3nc(C)c(Cc4ccc(Cl)cc4F)n3n2)n[nH]1 [gandotinib]
The method, boiled down:
as §1

Compound in the next test: Cc1cc(Nc2cc(N3CCN(C)CC3)nc(Sc3ccc(NC(=O)C4CC4)cc3)n2)n[nH]1 [tozasertib]
A digest of the protocol: as §1

Compound in test [4]: Cc1cc(SCc2sc(-c3ccc(C(F)(F)F)cc3)nc2C)ccc1OCC(=O)O
A digest of the protocol:
as §1

Compound in the next test: Cc1ccc(-n2nc(C(C)(C)C)cc2NC(=O)Nc2ccc(OCCN3CCOCC3)c3ccccc23)cc1 [doramapimod]
The method, boiled down: as §1

Compound in another test: Cc1ccc(C(=O)N(CCCN)[C@@H](c2nc3cc(Cl)ccc3c(=O)n2Cc2ccccc2)C(C)C)cc1 [ispinesib]
A digest of the protocol:
as §1

Compound in another test: Cc1ccc(NC(=O)c2ccc(CN3CC[C@H](N(C)C)C3)c(C(F)(F)F)c2)cc1Nc1nccc(-c2cncnc2)n1 [bafetinib]
The method, boiled down:
as §1

Compound in test [5]: Cc1cccc(CC(=O)N2CCc3c2ccc(-c2cn(C)c4ncnc(N)c24)c3F)n1
The method, boiled down:
as §1

Compound in a further test: Cc1cn(-c2cc(NC(=O)c3ccc(C)c(Nc4nccc(-c5cccnc5)n4)c3)cc(C(F)(F)F)c2)cn1 [nilotinib]
A digest of the protocol:
as §1

Compound in test [6]: Cc1nc(Nc2n[nH]c3c2CN(C(=O)N[C@H](CN(C)C)c2ccccc2)C3(C)C)c2sccc2n1
A digest of the protocol:
as §1

Compound in another test: Cc1nc(Nc2ncc(C(=O)Nc3c(C)cccc3Cl)s2)cc(N2CCN(CCO)CC2)n1 [dasatinib]
A digest of the protocol: as §1

Compound in test [7]: Cc1ncc(-c2ccnc(Nc3ccc(S(C)(=O)=O)cc3)n2)n1C(C)C
A digest of the protocol:
as §1

Compound in test [8]: Cn1cc(-c2ccc3c(c2)CCN3C(=O)Cc2cccc(C(F)(F)F)c2)c2c(N)ncnc21
A digest of the protocol: as §1

Compound in test [9]: Cn1cc(-c2ccc3nnc(C(F)(F)c4ccc5ncccc5c4)n3n2)cn1
The method, boiled down:
as §1

Compound in another test: Cn1cncc1[C@@](N)(c1ccc(Cl)cc1)c1ccc2c(c1)c(-c1cccc(Cl)c1)cc(=O)n2C [tipifarnib]
The method, boiled down: as §1

Compound in the next test: FC(F)(F)c1ccc(/C=C/c2nc(COc3ccc(CCCCn4ccnn4)cc3)co2)cc1 [mubritinib]
The method, boiled down: as §1

About 7,900 targets were measured; listed, in parts, are those with a hit and a random draw of the rest. About 0.6% of all pairs of compound and target were hits. Values without a mark were called inactive.

UniProt Q14653, sequence (Q14653 whole entry, looked up): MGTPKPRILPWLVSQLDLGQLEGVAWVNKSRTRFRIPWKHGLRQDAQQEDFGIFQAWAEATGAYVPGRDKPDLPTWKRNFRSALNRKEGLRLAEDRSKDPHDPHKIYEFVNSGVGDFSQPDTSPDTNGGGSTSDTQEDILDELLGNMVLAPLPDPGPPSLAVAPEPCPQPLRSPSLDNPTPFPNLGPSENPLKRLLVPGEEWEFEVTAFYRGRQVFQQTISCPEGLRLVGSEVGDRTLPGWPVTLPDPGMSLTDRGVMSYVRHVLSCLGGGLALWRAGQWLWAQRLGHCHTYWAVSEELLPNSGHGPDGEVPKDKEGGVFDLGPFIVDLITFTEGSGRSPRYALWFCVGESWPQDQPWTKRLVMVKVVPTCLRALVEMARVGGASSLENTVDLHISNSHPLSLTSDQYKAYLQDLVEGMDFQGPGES
UniProt Q86WA8, sequence (Q86WA8 whole entry, looked up): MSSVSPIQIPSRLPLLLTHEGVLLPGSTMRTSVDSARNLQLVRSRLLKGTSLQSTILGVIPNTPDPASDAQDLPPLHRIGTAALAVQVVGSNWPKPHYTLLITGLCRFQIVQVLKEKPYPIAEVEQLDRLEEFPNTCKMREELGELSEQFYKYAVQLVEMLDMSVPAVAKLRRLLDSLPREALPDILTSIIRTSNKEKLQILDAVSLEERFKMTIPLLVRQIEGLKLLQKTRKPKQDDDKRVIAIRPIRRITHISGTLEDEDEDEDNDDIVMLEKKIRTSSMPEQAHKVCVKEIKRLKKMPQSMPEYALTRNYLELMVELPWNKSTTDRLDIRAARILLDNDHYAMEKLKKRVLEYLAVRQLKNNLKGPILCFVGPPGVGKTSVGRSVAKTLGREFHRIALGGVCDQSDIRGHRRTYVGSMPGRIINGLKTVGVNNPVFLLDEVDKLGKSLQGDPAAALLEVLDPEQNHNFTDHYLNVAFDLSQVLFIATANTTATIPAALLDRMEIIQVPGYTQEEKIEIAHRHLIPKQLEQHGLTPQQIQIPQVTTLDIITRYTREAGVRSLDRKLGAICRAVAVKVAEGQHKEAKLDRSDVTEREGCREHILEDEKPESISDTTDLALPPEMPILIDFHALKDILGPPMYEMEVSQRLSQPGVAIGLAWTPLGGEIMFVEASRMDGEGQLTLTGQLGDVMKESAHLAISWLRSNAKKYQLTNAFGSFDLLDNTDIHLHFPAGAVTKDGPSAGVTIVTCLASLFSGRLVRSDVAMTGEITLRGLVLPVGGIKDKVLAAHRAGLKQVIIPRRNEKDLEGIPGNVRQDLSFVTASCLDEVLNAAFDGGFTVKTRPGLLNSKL
UniProt Q15648, sequence (Q15648 whole entry, looked up): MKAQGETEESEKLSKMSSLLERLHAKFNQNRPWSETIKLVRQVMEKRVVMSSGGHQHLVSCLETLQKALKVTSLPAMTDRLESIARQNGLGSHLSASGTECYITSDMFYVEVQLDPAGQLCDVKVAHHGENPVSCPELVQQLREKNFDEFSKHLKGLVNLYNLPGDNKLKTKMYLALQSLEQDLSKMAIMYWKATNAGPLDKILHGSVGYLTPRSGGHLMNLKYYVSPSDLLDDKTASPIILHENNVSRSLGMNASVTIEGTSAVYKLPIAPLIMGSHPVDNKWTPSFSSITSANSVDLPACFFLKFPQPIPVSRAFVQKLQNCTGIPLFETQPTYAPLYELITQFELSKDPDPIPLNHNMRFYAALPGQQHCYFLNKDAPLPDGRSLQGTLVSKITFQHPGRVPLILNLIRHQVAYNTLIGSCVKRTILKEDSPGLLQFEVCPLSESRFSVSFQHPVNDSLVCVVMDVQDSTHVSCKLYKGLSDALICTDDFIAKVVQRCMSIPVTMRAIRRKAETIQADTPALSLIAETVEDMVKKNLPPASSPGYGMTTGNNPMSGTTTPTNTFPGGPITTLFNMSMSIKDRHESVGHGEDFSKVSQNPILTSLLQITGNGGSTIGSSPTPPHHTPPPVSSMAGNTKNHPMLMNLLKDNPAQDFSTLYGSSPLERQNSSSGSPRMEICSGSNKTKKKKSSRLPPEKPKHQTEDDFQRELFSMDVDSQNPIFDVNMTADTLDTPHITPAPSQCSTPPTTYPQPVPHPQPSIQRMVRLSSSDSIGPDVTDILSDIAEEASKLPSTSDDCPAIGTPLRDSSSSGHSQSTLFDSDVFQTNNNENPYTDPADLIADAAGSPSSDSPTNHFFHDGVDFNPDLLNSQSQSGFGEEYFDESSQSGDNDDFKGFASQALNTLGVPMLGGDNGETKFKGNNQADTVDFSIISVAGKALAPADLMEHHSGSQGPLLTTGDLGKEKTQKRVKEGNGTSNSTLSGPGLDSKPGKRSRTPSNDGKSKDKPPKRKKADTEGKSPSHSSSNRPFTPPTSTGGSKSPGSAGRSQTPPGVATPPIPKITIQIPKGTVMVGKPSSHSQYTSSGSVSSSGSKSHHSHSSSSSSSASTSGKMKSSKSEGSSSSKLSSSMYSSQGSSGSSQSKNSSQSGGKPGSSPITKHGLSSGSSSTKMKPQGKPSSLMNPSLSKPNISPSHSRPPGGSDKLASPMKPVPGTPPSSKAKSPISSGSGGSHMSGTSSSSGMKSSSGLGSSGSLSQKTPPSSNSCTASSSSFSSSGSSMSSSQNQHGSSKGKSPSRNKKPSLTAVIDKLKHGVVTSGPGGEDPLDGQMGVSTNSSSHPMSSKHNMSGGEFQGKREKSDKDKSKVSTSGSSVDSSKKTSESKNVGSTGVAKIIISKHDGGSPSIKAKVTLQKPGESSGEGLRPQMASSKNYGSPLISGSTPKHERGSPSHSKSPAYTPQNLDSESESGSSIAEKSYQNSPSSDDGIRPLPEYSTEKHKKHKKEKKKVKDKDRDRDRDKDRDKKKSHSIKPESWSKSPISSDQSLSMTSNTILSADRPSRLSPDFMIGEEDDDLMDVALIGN
UniProt Q9GZY8, sequence (Q9GZY8 whole entry, looked up): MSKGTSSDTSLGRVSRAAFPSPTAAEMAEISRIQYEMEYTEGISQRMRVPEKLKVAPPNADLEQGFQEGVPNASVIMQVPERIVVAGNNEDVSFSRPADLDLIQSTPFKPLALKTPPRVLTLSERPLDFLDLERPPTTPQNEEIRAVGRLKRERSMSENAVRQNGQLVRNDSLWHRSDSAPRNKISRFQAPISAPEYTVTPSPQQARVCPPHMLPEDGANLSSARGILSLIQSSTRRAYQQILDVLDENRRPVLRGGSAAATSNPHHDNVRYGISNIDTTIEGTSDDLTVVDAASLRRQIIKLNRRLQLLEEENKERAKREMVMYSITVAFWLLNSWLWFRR
UniProt Q8IYU8, sequence (Q8IYU8 whole entry, looked up): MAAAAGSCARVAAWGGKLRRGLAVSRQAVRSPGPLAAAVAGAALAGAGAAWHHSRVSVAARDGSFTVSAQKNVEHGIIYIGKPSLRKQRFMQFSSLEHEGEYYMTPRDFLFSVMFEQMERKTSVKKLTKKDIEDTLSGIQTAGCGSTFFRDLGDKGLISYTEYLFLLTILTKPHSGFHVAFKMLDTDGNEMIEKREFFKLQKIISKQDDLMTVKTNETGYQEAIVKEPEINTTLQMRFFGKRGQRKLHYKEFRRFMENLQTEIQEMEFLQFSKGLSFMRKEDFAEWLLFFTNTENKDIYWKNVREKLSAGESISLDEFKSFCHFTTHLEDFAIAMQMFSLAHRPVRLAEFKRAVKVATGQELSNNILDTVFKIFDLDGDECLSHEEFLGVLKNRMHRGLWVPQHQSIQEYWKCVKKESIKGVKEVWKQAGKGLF

Consider LONP2 (UniProt Q86WA8), for which the log2 fold change in test [1] was -0.004; with crizotinib it was 0.072; in test [2] it was 0.026; in [3] it was 0.113; with duvelisib, -0.017; with gandotinib, 0.017. In addition, the log2 fold change with tozasertib was 0.073; in [4], -0.094; with doramapimod, 0.073; with ispinesib it was 0.092; with bafetinib it was -0.037; in [5], -0.054. The log2 fold change with nilotinib is 0.26; in [6], -0.187; in the test with dasatinib it was 0.024; in test [7], -0.065; in [8], 0.055; in test [9], -0.131. Besides, the log2 fold change with tipifarnib was 0.012; with mubritinib, 0.063.

On to MED1 (UniProt Q15648), for which the log2 fold change in test [1] is 0.011; with crizotinib, 0.014; in [2], 0.043; in test [3], 0.04; with duvelisib, -0.044; with gandotinib, -0.025. In addition, the log2 fold change was -0.031 in the test with tozasertib; -0.05 in test [4]; 0.11 with doramapimod; -0.078 with ispinesib; 0.016 with bafetinib; -0.018 in [5]. In addition, the log2 fold change was 0.057 in the test with nilotinib; 0 in test [6]; 0.037 in the test with dasatinib; -0.217 (active) in [7]; -0.064 in [8]; -0.089 in test [9]. The log2 fold change with tipifarnib is 0.069; with mubritinib it was 0.004.

Consider MICU2 (UniProt Q8IYU8), for which the log2 fold change in [1] was 0.014; with crizotinib, -0.173; in test [2], -0.026; in test [3], 0.108; with duvelisib it was -0.045; with gandotinib, -0.062. Also, the log2 fold change in the test with tozasertib was -0.036; in test [4], 0.035; with doramapimod it was -0.009; with ispinesib it was -0.213; with bafetinib, -0.142; in [5], 0.092. Besides, the log2 fold change with nilotinib is -0.052; in [6], -0.067; with dasatinib, -0.102; in test [7], -0.001; in test [8], -0.022; in test [9], -0.05. Further, the results for the log2 fold change in the test with tipifarnib and in the test with mubritinib were 0.022 and -0.155, respectively.

For the target MAGI1 (UniProt Q96QZ7), the log2 fold change in test [1] is -0.006; with crizotinib it was -0.003; in test [2], -0.053; in [3], 0.032; in the test with duvelisib, -0.013; with gandotinib it was 0.003. The log2 fold change with tozasertib is -0.03; in test [4], 0.046; with doramapimod, 0.024; with ispinesib, -0.042; in the test with bafetinib it was -0.055; in [5] it was -0.023. The log2 fold change was 0.015 in the test with nilotinib; -0.477 (active) in test [6]; 0.039 with dasatinib; -0.044 in test [7]; 0.052 in test [8]; -0.079 in [9]. Moreover, the log2 fold change is 0.079 in the test with tipifarnib and -0.021 in the test with mubritinib.

In the case of KHDC4 (UniProt Q7Z7F0), the log2 fold change in test [1] was 0.045; with crizotinib it was -0.091; in test [2] it was 0; in [3], -0.074; in the test with duvelisib it was 0.255; with gandotinib it was -0.052. In addition, the log2 fold change in the test with tozasertib is 0.013; in test [4], 0.207; with doramapimod, -0.054; with ispinesib it was 0.027; with bafetinib, -0.051; in test [5], 0.057. Besides, the log2 fold change is 0.063 with nilotinib; -0.054 in test [6]; -0.009 in the test with dasatinib; -0.053 in test [7]; -0.006 in test [8]; -0.053 in test [9]. In addition, the log2 fold change is -0.133 with tipifarnib and 0.004 with mubritinib.

Consider IRF3 (UniProt Q14653), for which the log2 fold change in test [1] was -0.146; with crizotinib it was 0.007; in test [2] it was 0.056; in test [3], -0.027; with duvelisib, 0.067; with gandotinib, -0.068. Moreover, the log2 fold change was 0.039 with tozasertib; 0.053 in test [4]; -0.038 with doramapimod; 0.022 with ispinesib; 0.033 with bafetinib; 0.023 in test [5]. The log2 fold change in the test with nilotinib was 0.066; in test [6] it was -0.191; with dasatinib, -0.1; in test [7], -0.04; in [8] it was 0.106; in test [9] it was 0.005. Moreover, the log2 fold change with tipifarnib was -0.023; with mubritinib, 0.039.

Take MFF (UniProt Q9GZY8): the log2 fold change in test [1] is -0.03; with crizotinib, -0.051; in [2] it was -0.052; in test [3] it was -0.023; with duvelisib it was 0.005; with gandotinib, -0.036. Also, the log2 fold change with tozasertib was -0.053; in test [4], -0.085; with doramapimod, -0.018; in the test with ispinesib, -0.088; in the test with bafetinib, -0.065; in test [5], -0.049. Also, the log2 fold change in the test with nilotinib was -0.057; in [6], -0.073; with dasatinib, 0.014; in test [7], -0.017; in test [8], -0.011; in test [9] it was -0.05. Besides, the values for the log2 fold change with tipifarnib and with mubritinib were 0.073 and 0.035, respectively.
